# Assay outcomes as filed in PubChem.
# Pol eta inh-1 – DNA polymerase eta (human) inhibition; Q9Y253; recombinant Pol eta, fluorescent DNA replication assay; Potency, µM (top dose mostly 114 µM), inactives show at the highest dose activity change, negative = inhibition, hits mostly inhibitors; 1.2% of 390,000 active; AID 588591; also: potency is read from the fitted curve at half-maximal effect; % is scaled to controls: 0 for no effect and ±100 for the full control effect
#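 Pol eta at 10 nM preincubated with compounds 15 min at room temperature; reaction started with fluorescent substrate (50 nM final) and read kinetically at 0 and 10 min.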
# Pol beta inh – DNA polymerase beta (human) inhibition; P06746; Pol beta primer extension/strand displacement, fluorescence kinetic; Potency, µM (highest dose often 114 µM), without a hit: at the top dose activity change, negative = inhibition, hits mostly inhibitors; 1.3% of 340,000 active; AID 485314; also: potency is read from the fitted curve at half-maximal effect; % is scaled to controls: 0 for no effect and ±100 for the full control effect
#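 Values derive from four-parameter Hill fits of normalized kinetic data: reads at 0 and 10 min following addition of 50 nM substrate to 10 nM Pol beta preincubated 15 min with compound.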
# Pol iota inh – blocks human DNA polymerase iota activity | Q9UNA4 | Pol iota fluorescent replication assay, 10 min | Potency, µM (series often up to 115 µM), for inactives: top-dose activity, negative = inhibition, actives largely listed as inhibitors | 1% of 390,000 active | AID 588590; also: potency is read from the fitted curve at half-maximal effect
#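 Pol iota at 10 nM preincubated 15 min with compounds at room temperature; reaction started with fluorescent substrate, 50 nM final. Fluorescence read kinetically at 0 and 10 min; buffer-only wells as negative control.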
# Pol kappa inh-1 – inhibitors of human DNA polymerase kappa | Q9UBT6 | purified Pol kappa, fluorescent DNA synthesis assay, 10 min | Potency, µM (series often up to 107 µM), for inactives: at the top dose activity, negative = inhibition, hits mostly inhibitors | 0.53% of 400,000 active; also: potency is read from the fitted curve at half-maximal effect; % is scaled to controls: 0 for no effect and ±100 for the full control effect
#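 Fluorescent qHTS in 1536-well format: enzyme (10 nM) and compound sat 15 min at room temperature before 50 nM substrate (final) was added. Signal taken at 0 and 10 min; no-enzyme buffer wells were negative controls.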
# WRN inhibitor – blocks human WRN helicase; 0.46% of 360,000 active; Q14191; Potency, µM (highest dose often 114 µM), without a hit: top-dose activity change, negative = inhibition, actives largely listed as inhibitors; WRN helicase unwinding, fluorescent forked duplex, kinetic; AID 651768; also: potency is read from the fitted curve at half-maximal effect; % is scaled to controls: 0 for no effect and ±100 for the full control effect; nearly all actives have a fitted effect of over 55% in size
#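 Fluorescence dequenching readout, ex 525 nm/em 598 nm, kinetic mode: forked duplex DNA (100 nM final) with adjacent fluorophore and quencher unwound by WRN (20 nM final) with 2 mM ATP. Compound preincubation 15 min, room temperature.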
# PI5P4K alpha inh – PI5P4K alpha (human) kinase inhibition | P48426 | PI5P4Kalpha enzyme, ADP-Glo luminescence, 60 min; stronger effect = lower value | max response, % | 1.2% of 330,000 active; active = max response of -50% or lower; inconclusive = between -30% and -50%; inactive = -30% or higher; also: value at the top dose of about 77 µM; % is scaled to controls: 0 for no effect and ±100 for the full control effect
# Target sequence (P48426 whole entry, looked up): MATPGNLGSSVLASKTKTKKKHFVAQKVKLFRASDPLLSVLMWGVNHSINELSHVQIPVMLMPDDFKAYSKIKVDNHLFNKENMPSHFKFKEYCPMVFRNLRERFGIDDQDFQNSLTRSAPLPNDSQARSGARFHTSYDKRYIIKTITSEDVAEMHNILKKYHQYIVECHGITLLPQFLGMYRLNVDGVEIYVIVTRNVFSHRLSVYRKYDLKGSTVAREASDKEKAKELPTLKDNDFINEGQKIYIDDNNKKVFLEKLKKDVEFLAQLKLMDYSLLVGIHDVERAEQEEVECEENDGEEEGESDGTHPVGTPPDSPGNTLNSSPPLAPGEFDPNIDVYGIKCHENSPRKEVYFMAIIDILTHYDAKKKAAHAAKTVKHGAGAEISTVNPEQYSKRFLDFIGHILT
#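 PI5P4Kalpha ADP-Glo assay; 5 microM ATP final; 60 min RT reaction; HEPES pH 7.4/EGTA/CHAPS, 5% DMSO; controls lacking substrate or enzyme; luminescent end-point.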
# Pol kappa inh-2 – confirmation of human DNA polymerase kappa inhibitors; shares compounds with Pol eta inh-1; purified Pol-kappa, fluorescent strand-displacement substrate; Potency, µM, actives largely listed as inhibitors; 76% of 920 active; AID 720501; also: potency is read from the fitted curve at half-maximal effect
# Pol eta inh-2 – Pol eta (human) inhibition, cherry-pick confirmation. Pol eta primer extension, TAMRA/BHQ fluorescence, 10 min. shares compounds with Pol eta inh-1. AID 720502. Potency, µM, actives largely listed as inhibitors. 64% of 2,600 active; also: potency is read from the fitted curve at half-maximal effect
# Starred values were filed as active, the others as inactive; ? = inconclusive; . = no result given; [ ] = dose if it differs, or a comment. Only some compounds are listed: those with a hit (about 2.8% of all), similar ones and a draw of the others. Unless noted, calls follow the shape of the dose curve; as a rule, active = well fitted curve in the direction sought with a large enough effect; inconclusive = small, poorly fitted or top-dose-only effect, or another doubt; inactive = no such curve, though single readings can be large; an effect the other way counts as inactive or inconclusive.
SMILES,Pol eta inh-1,Pol beta inh,Pol iota inh,Pol kappa inh-1,WRN inhibitor,PI5P4K alpha inh,Pol eta inh-2,others
COc1cc(CC(=O)OCC(=O)NCc2ccco2)cc(OC)c1OC,50µM*,.,?,-26%,-5%[11.6 µM],0,?,
O=C(COC(=O)c1ccc(O)cc1O)N=c1sccn1Cc1ccccc1Cl,-7%,.,5%,-8%,-22%,-17,.,
Cc1ccccc1NC(=O)/C(C#N)=C/c1ccc[nH]1,-5%,22%,28%,-3%,6%,0,.,
COc1ccc(CCNC(=O)/C=C/c2ccco2)cc1OC,2%,11%,?,-21%,-7%,11,.,
Cc1cc(C)cc(-n2nnc(-c3nsc(NC(=O)c4ccccc4Cl)n3)c2C)c1,?,7.9µM*,?,-11%,.,.,.,Pol kappa inh-2=?
CC1(C)OC(=O)C(=Cc2ccc(-c3ccc(Cl)c(C(=O)O)c3)o2)C(=O)O1,10µM*,?,?,40µM*,45µM*,?,27*,
Cn1c(SCc2ccc(F)cc2)nc2ccc(C(=O)NCc3cccc(Cl)c3)cc21,-25%,3%,5%,-7%,.,.,.,
O=C(Nc1ccc(N2CCOCC2)c(S(=O)(=O)Nc2ccc(Cl)cc2)c1)c1cnccn1,?,-1%,11%,-5%,6%,-25,.,
Cc1nc(SCCc2nc3ccccc3[nH]2)c2oc3ccccc3c2n1,-6%,.,-7%,-2%,.,.,.,
CC(=O)Oc1ccc2c(=O)c(Oc3ccccc3)coc2c1OC(C)=O,6.3µM*,10µM*,13µM*,14µM*,?,-27,?,
CCOc1cc(/C=C2\SC(=S)N(C(C(=O)O)c3ccccc3)C2=O)ccc1O (stereo not drawn),?,?,28µM*,?,56µM*,-11,.,Pol kappa inh-2=42*
Cc1cc(C)nc(NS(=O)(=O)c2ccc(-n3cccc3)cc2)n1,10µM*,32µM*,?,79µM*,?,-9,54*,
Cc1ccc(S(=O)(=O)N2CCCCC2)cc1C(=O)Nc1cccnc1,18µM*,32µM*,50µM*,-42%,-3%[11.6 µM],-28,76*,
CNc1cncc(-c2ccc(OC)c(OC)c2)n1,.,.,.,.,0%,2,.,
O=c1c2ccccc2nc2ccc(NCc3ccco3)nn12,?,?,?,-37%,?,-26,?,
Cn1nc2c(c1C(=O)O)CCCC2,8.9µM*,?,?,?,-12%,-3,27*,
COc1ccc(CN2CCn3ncc(C(=O)Nc4ccccc4)c3C2=O)cc1,-6%,2%,11%,-5%,-15%[57.1 µM],-9,.,
O=S(=O)(c1ccc(Cl)cc1)N1CCN(c2nc(Nc3cc(Cl)ccc3O)nc3ccccc23)CC1,.,.,-11%[58.9 µM],-18%,.,.,.,
CCC(C)N(C(=O)CSc1nnc(-c2ccco2)n1C)C1CCS(=O)(=O)C1 (stereo not drawn),-3%,.,26%,-6%,-6%,-1,.,
